Measurements taken from PubChem BioAssay (EPA / NIEHS).
“And” between values parts separate entries of the source, which are not always exact repeats. Equal entries are not always repeated. The source made the active and inactive calls. The calls were made as follows: active = hit-call score of the fitted dose curve at least 0.9, where 1 is the maximum; inactive = score below 0.9.

read-out: TIMP metallopeptidase inhibitor 2 (TIMP2), TIMP2 (gene 7077); assay: BSK_hDFCGF_TIMP2: BioMAP Diversity Plus: hDFCGF Assay for TIMP metallopeptidase inhibitor 2 (TIMP2) Biomarker Activity (AID 2284289); details: primary human foreskin fibroblasts
Procedure: BSK_hDFCGF is a cell-based, multiplexed-readout assay that uses foreskin fibroblast, a human skin primary cell, with measurements taken at 24 hours after chemical dosing in a 96-well plate.BSK_hDFCGF_TIMP2 is an assay component measured in the BSK_hDFCGF assay. It measures TIMP-2 antibody related to regulation of gene expression using ELISA technology.Data from the assay component BSK_hDFCGF_TIMP2 was analyzed at the endpoint, BSK_hDFCGF_TIMP2, in the positive analysis fitting direction relative to DMSO as the negative control and baseline of activity. Using a type of binding reporter, gain or loss-of-signal activity can be used to understand protein changes. To generalize the intended target to other relatable targets, this assay endpoint is annotated to the 'protease' intended target family, where the subfamily is 'matrix metalloproteinase'.
The levels of cell surface (or secreted, indicated by the prefix "s") biomarker endpoints were measured by ELISA. Overt cytotoxicity to cells in confluent adherent cultures (all systems other than the BT system) was assessed by measuring total protein levels using sulforhodamine B (SRB) staining in parallel cultures at the time of biomarker measurements, indicated as SRB endpoints. For proliferation assays for adherent cell types, individual cell types are cultured at sub-confluence and relative cell numbers quantified by SRB staining at time points optimized for each system (48 h: 3C and CASM3C systems; 72 h: BT and HDF3CGF systems; 96 h: SAg system). SRB was performed by staining cells with 0.1% SRB after fixation with 10% TCA and reading wells at 560 nm.Viability and proliferation of PBMC (T cells) was quantified by Alamar Blue reduction for the SAg and BT systems. For PBMC viability (referred to as PBMC Cytotoxicity within the assay endpoint names), cells were plated (75,000/well in a 96-well plate) and then chemical samples added for 1 h before addition of activators, SEB and TSST-1 (20 ng/mL final concentration each). Cells were incubated for 90 h. Then, Alamar Blue (20 uL/well) (Invitrogen, Cat DAL1100) was added for 6 h, and the plates were read with a fluorescence microplate reader at 546/580 nm (excitation/emission). For PBMC proliferation, cells were plated and activated as above but incubated for only 16 h prior to addition of Alamar Blue. Plates were read after 6 h.

SMILES | AC50 | outcome
OC(O)(C(F)C(O)(O)C(F)(F)F)C(F)(F)F | 7.41 µM (active) and 22.4 µM (active) | –
OCCC(F)(F)C(F)(F)C(F)(F)C(F)(F)F | – | inactive
O=C(Cl)C(F)(F)C(F)(F)C(F)(F)C(=O)Cl | – | inactive
FC(F)(F)COC(OCC(F)(F)F)OCC(F)(F)F | – | inactive
FC(F)C(F)(F)COCC1CO1 (stereo not given) | – | inactive
FC(F)=C(F)C(F)(F)C(F)(F)C(F)(F)C(F)(F)C(F)(F)C(F)(F)F | – | inactive
C[Si](C)(C)C(F)(F)C(F)(F)C(F)(F)F | – | inactive
O=S(=O)(O)CCC(F)(F)C(F)(F)C(F)(F)C(F)(F)C(F)(F)C(F)(F)F | – | inactive
NCC(F)(F)C(F)(F)C(F)(F)C(F)(F)F | – | inactive
FC(F)(F)C(F)(F)C(F)(F)C(F)(F)C(F)(F)C(F)(F)I | – | inactive
